Shown are actives, neighbours in structure and some others; about 0.91% of the full set was active somewhere.
BLM inh: qHTS Assay for Inhibitors of Bloom's syndrome helicase (BLM); RecQ-like DNA helicase BLM (Homo sapiens), P54132; recombinant BLM DNA unwinding, fluorescence dequenching; Potency, µM (doses to about 56.1 µM), actives largely listed as inhibitors; 350,000 tested, 0.2% active; AID 2528, 2010; also: nearly all actives have a fitted effect of over 35% in size
TexasRed fluor: Total Fluorescence Counterscreen for Inhibitors of the Interaction of Thyroid Hormone Receptor and Steroid Receptor Coregulator 2; AID 1479, 2009; Potency, µM (doses to about 106 µM); 280,000 tested, 0.29% active; TRb/SRC2 Texas Red total fluorescence interference; active = well fitted curve in either direction with a large enough effect; inconclusive = small, poorly fitted or top-dose-only effect
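Human TRb ligand-binding domain at 0.6 uM with 20 nM Texas Red SRC2 peptide in Tris buffer containing 1 uM T3 and 5% DMSO, incubated with compound 5 h at ambient temperature. Total fluorescence (555/632 nm) calculated as parallel + 2 × perpendicular.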
TRb SRC2 PPI: qHTS for Inhibitors of the Interaction of Thyroid Hormone Receptor and Steroid Receptor Coregulator 2. Potency, µM (highest dose often 106 µM), most hits filed as inhibitors. AID 1469, 2008. Thyroid hormone receptor beta (Homo sapiens), P10828. 280,000 tested, 0.065% active. TRbeta-SRC2 peptide binding, fluorescence polarization; receptor liganded with 1 µM T3; also: nearly all actives have a fitted effect of over 50% in size
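Assay buffer: 20 mM Tris-HCl, 100 mM NaCl, 10% glycerol, 1 mM EDTA, 0.01% NP-40, 1 mM DTT, 1 uM T3, 5% DMSO; TRb LBD 0.6 uM, Texas Red SRC2 20 nM; FP after 5 hr.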
APEX1 inh: qHTS Assay for Inhibitors of the Human Apurinic/apyrimidinic Endonuclease 1 (APE1). AID 2517, 2012. 350,000 tested, 0.35% active. DNA repair nuclease/redox regulator APEX1 (Homo sapiens), P27695. recombinant APE1, TAMRA/BHQ-2 abasic DNA cleavage fluorescence. Potency, µM (top dose mostly 65.8 µM), actives largely listed as inhibitors; also: nearly all actives have a fitted effect of over 55% in size
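Compound pre-exposure to 0.75 nM APE1, 15 min at ambient temperature. Reaction initiated with 50 nM TAMRA/BHQ-2 THF substrate, read immediately in kinetic mode, 525 nm excitation, 598 nm emission.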
WRN helicase inh: qHTS for Inhibitors of WRN Helicase | Potency, µM (top dose mostly 114 µM), actives largely listed as inhibitors | 360,000 tested, 0.46% active | Bifunctional 3'-5' exonuclease/ATP-dependent helicase WRN (Homo sapiens), Q14191 | WRN helicase unwinding, fluorescent forked duplex, kinetic; also: nearly all actives have a fitted effect of over 55% in size
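WRN at 20 nM final preincubated with compound 15 min at room temperature; reaction started with 100 nM fluorophore/quencher forked duplex oligonucleotide and 2 mM ATP final. Unwinding followed kinetically by red fluorescence (ex 525, em 598 nm).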
RECQ1 inh: qHTS Assay for Inhibitors of RecQ-Like Dna Helicase 1 (RECQ1) | ATP-dependent DNA helicase Q1 (Homo sapiens), P46063 | RECQ1 DNA unwinding, red fluorescence kinetic read | Potency, µM (titrated, usually from 57.3 µM), most hits filed as inhibitors | 240,000 tested, 0.54% active; also: nearly all actives have a fitted effect of over 30% in size
Target sequence (P46063 whole entry, looked up): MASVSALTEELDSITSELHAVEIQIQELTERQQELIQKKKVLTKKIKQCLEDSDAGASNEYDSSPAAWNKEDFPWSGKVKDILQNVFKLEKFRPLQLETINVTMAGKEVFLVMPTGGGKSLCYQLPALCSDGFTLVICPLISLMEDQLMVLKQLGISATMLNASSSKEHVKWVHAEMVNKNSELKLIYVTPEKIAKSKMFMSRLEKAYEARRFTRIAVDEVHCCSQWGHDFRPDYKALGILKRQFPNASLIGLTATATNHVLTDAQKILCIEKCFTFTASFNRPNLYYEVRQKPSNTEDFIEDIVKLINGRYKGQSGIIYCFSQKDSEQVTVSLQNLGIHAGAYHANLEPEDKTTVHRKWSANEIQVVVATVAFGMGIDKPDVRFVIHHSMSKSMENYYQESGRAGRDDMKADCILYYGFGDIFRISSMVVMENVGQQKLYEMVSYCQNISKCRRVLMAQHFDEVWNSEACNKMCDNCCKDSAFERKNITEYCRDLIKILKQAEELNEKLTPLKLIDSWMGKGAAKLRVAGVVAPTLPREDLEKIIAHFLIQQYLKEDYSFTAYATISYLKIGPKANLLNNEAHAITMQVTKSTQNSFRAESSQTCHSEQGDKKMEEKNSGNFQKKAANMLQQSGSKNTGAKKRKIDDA
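RECQ1T1 50 nM; forked duplex (20 bp + 30-nt ss tails) 200 nM, ATP 2 mM final; pH 8.0, 2 mM MgCl2, 2.5 ug/ml poly(dI-dC); 15 min compound preincubation; discontinuous kinetic read over 2 h at RT.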
Hits are given with their value; n = inactive; u = inconclusive; x = no result shown; [ ] = dose if it differs, or a comment. Unless noted, calls follow the shape of the dose curve; as a rule, active = well fitted curve in the direction sought with a large enough effect; inconclusive = small, poorly fitted or top-dose-only effect, or another doubt; inactive = no such curve, though single readings can be large; an effect the other way counts as inactive or inconclusive.

SMILES	BLM inh	TexasRed fluor	TRb SRC2 PPI	APEX1 inh	WRN helicase inh	RECQ1 inh
Cc1ccc(S(=O)(=O)/N=C2/C=C(C3C(=O)CC(C)(C)CC3=O)C(=O)c3ccccc32)cc1	n	n	n	n	17µM	n
CC1=C(c2ccc(Cl)cc2)S(=O)(=O)N=C1N1CCC(C(=O)NCCc2ccco2)CC1	n	n	n	x	x	x
COc1ccc(N(Cc2cccs2)C(=O)c2ccccc2C)cc1	n	n	n	x	x	x
CCOC(=O)C1=C(O)c2ccccc2C(=O)/C1=C\c1ccc(CC)cc1	n	n	n	n	56.2µM	n
O=c1cc(-c2cccc(O)c2O)oc2ccccc12	n	n	n	n	x	6.3µM
COc1ccccc1NC(=O)CC1C(=O)NCCN1C(=O)Nc1ccccc1 (stereo unspecified)	n	n	n	n	n	n
CNc1ccc([N+](=O)[O-])cc1	x	n	n	n	n	11µM
O=c1c(-c2ccccc2)coc2cc(O)cc(O)c12	22µM	n	n	u	x	n
CCNc1nc(NCC)n2c(SCC(=O)Nc3ccc(F)cc3)nnc2n1	x	x	x	11.9µM	u	x
COc1ccc(C(=O)Nc2ccnn2C2CCN(Cc3ccc4nonc4c3)CC2)cc1	n	x	x	5.32µM	n	x
CO[C@@H]1[C@H](OC(=O)/C=C/C=C/C=C/C=C/C(=O)O)CC[C@]2(CO2)[C@H]1[C@@]1(C)O[C@@H]1CC=C(C)C	x	n	n	x	x	x
CCN(Cc1ccccc1)C(=O)c1ccc2c(=O)n3c(nc2c1)CCC3	x	x	x	n	n	x
CCOc1ccccc1NC(=O)CCS(=O)(=O)c1ccc(Br)cc1	n	x	x	n	50µM	x
CCc1ccc(CN(C(=O)Nc2cccc(Cl)c2)c2ccccn2)cc1	n	355µM[quencher]	n	x	x	x
O=C(N/N=C/c1c(O)ccc2ccccc12)c1ccc(Br)o1	n	x	x	15µM	u	x
CC(C)(C)n1ncc2c(=O)n(Cc3ccccc3C(F)(F)F)cnc21	x	x	x	n	x	x
CCc1nn2c(=O)cc(COc3ccc(/C=C4\C(=N)N5N=C(C)SC5=NC4=O)cc3)nc2s1	13µM	n	n	u	u	u
COC(=O)c1ccccc1NC(=O)/C=C/c1ccco1	n	3.16µM[quencher]	u	n	n	n
C(=C\c1nnc2c3ccccc3ncn12)/c1ccccc1	n	n	n	n	n	n
O=C1C=CC(=O)N1c1ccc(OC(F)F)cc1	n	n	n	n	32µM	n
CC(=O)NC1=NN(C(C)=O)C(C)(c2ccc3ccccc3c2)S1 (stereo unspecified)	n	n	n	n	n	n
COc1ccc(-c2c(C)nn3c4c(cnc23)C(=O)CC(c2ccc(C)cc2)C4)cc1 (stereo unspecified)	n	14µM[quencher]	n	x	x	x
CS(=O)(=O)c1cc([N+](=O)[O-])c(Sc2nc3ccccc3[nH]2)c([N+](=O)[O-])c1	n	n	n	n	56µM	n
C=CCOc1ccc(C=NNc2ccc(S(=O)(=O)Nc3ccccc3C(=O)O)cc2[N+](=O)[O-])cc1OC	x	x	x	u	50µM	x
O=C(O)c1ccccc1-c1c2cc(Br)c(=O)c(Br)c-2oc2c(Br)c(O)c(Br)cc12	28µM	28µM[fluorescent]	u	u	x	32µM
SMILES	BLM inh	TexasRed fluor	TRb SRC2 PPI	APEX1 inh	WRN helicase inh	RECQ1 inh
COc1cccc(CNC(=O)CN2C(=O)CCCc3ccccc32)c1OC	n	20µM[quencher]	n	x	x	x
NC(=O)c1sc2nc(-c3ccccc3)ccc2c1N	n	x	x	n	n	x
Cc1ccc(C(=O)Oc2ccc(C(=O)COC(=O)C3CC(=O)N(Cc4ccco4)C3)cc2)cc1 (stereo unspecified)	n	n	n	32µM	u	n
O=C(O)c1cc2ccccc2c2c1C(=O)c1ccccc1-2	x	x	x	x	n	x
c1csc(-c2nn3c(-c4ccncc4)nnc3s2)c1	n	n	n	n	x	n
N.N.O=C(O)C1(C(=O)O)CCC1.[Pt]	n	n	n	6.31µM	x	n
Nc1ccc(C(=O)Nc2ccc3cc(S(=O)(=O)O)ccc3c2)cc1	x	x	x	x	n	x
CS(=O)(=O)c1ccc(C(=O)Nc2nc(-c3ccco3)c(-c3ccco3)s2)cc1	x	x	x	n	45µM	x
C=CCn1c(O)c(N=NC(=O)CNC(=O)/C=C/c2ccc(OC)cc2)c2ccccc21	n	n	n	n	n	n
CC1N(C)c2cc(NC(=O)c3ccco3)ccc2C1(C)C (stereo unspecified)	u	44.7µM[fluorescent]	u	u	50.1µM	25.1µM
OC[C@@H]1CN(CCN2CCOCC2)C[C@H](n2cnc3c(NCc4ccco4)ncnc32)O1	x	x	x	x	n	x
Cc1cccc2cc(C(c3nnnn3C(C)(C)C)N(Cc3ccco3)CC3CCCO3)c(=O)[nH]c12 (stereo unspecified)	n	n	n	28µM	1.7µM	n
CC(C)(C)n1ncc2c(=O)n(Cc3ccc(Cl)cc3F)cnc21	x	x	x	n	x	x
COc1ccc(C(=O)OCC(=O)Nc2ncc([N+](=O)[O-])s2)cc1OC	x	x	x	u	50.1µM	x
COc1ccc(-c2[nH]n(-c3ccc([N+](=O)[O-])cc3)c(=O)c2C=NCc2ccncc2)cc1	7.9µM	n	n	n	u	n
CCc1cccc(C)c1NS(=O)(=O)c1cc2[nH]c(=O)c(=O)[nH]c2cc1C	n	n	n	x	x	x
CN(c1ccc(OCC(=O)OCC(=O)Nc2ccccc2)cc1)S(=O)(=O)c1cccs1	n	5µM[quencher]	n	n	n	n
Cc1cc(O)c2c(c1O)C(=O)C(O)=C(O)C2=O	n	n	n	6.31µM	x	10µM
CCOC(=O)COc1ccccc1/C=C\[N+](=O)[O-]	n	n	n	n	32µM	n
CCCCN(C(=O)CCSc1ccc(F)cc1)c1c(N)n(Cc2ccccc2)c(=O)[nH]c1=O	x	x	x	n	n	x
Cn1nc(-c2ccc(Cl)cc2)nc2c(=O)n(C)c(=O)nc1-2	5.6µM	n	u	u	x	1.6µM
Cc1ccc(S(=O)(=O)N2CCN(C(=O)c3cccc(-n4cccc4)c3)CC2)cc1	x	x	x	n	u	x
CCOc1ccccc1NC(=O)COC(=O)Cc1ccc(-c2ccccc2)cc1	n	32µM[quencher]	u	n	n	n
NC(=S)NN=Cc1ccc(-c2ccc(S(=O)(=O)Nc3ncccn3)cc2)o1	x	x	x	n	25µM	x
COc1cc(NC(=O)Cn2ncc3c([nH]c4ccc(C)cc43)c2=O)cc(OC)c1OC	n	n	n	x	x	x
O=C(Cc1cccs1)OCC(=O)c1ccco1	n	n	n	28.2µM	u	n

Compound activity from PubChem BioAssay.
